Results published in PubChem BioAssay (NCATS).
Inconclusive results are not listed. Calls of active or inactive are those of the source. Unless noted, calls follow the shape of the dose curve; as a rule, active = well fitted curve in the direction sought with a large enough effect; inconclusive = small, poorly fitted or top-dose-only effect, or another doubt; inactive = no such curve, though single readings can be large; an effect the other way counts as inactive or inconclusive.

Columns and labels:
[1] = biological target: ATP-dependent 6-phosphofructokinase (Trypanosoma brucei brucei) (UniProt O15648); assay: qHTS Assay to Find Inhibitors of T. brucei phosphofructokinase: hit validation (AID 492961); also: % is scaled to controls: 0 for no effect and ±100 for the full control effect
Method in brief: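 Luminescence from ADP-Glo reports ADP generated as T. brucei PFK (1.25 nM) phosphorylates 0.5 mM fructose-6-phosphate using 0.1 mM ATP. Reactions ran 45 min at room temperature, pH 8.0.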

[2] = biological target: Ubiquitin carboxyl-terminal hydrolase 1 (Homo sapiens) (UniProt O94782); assay: Inhibitors of USP1/UAF1: Pilot qHTS (AID 504865);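 also: rhodamine fluorescence freed from ubiquitin-rhodamine substrate followed over time; top concentration of the series differs between compounds; % is scaled to controls: 0 for no effect and ±100 for the full control effect; nearly all actives have a fitted effect of over 35% in size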
Method in brief: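 USP1/UAF1 complex at 1 nM preincubated 15 min at room temperature with compound, then Ub-Rho substrate added at 150 nM final. Fluorescence (480/540 nm) read kinetically in 50 mM HEPES pH 7.8, 0.5 mM EDTA, 1 mM TCEP, 0.1 mg/ml BSA, 0.01% Tween-20.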

[3] = biological target: Luciferin 4-monooxygenase (Photinus pyralis) (UniProt P08659); assay: Biochemical firefly luciferase enzyme assay for NPC (AID 624030);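 also: purified P. pyralis luciferase at 10 nM with luciferin and ATP substrate; 0% = DMSO and -100% = full luciferase inhibition by PTC124 control; nearly all actives have a fitted effect of over 70% in size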
Method in brief: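 Purified P. pyralis luciferase at 10 nM in 50 mM Tris Acetate (final), luminescence read within 5 minutes of enzyme addition to compounds. Activity normalised to PTC124 versus DMSO; concentration-response curves classed by r2, magnitude and activity.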

[4] = S16 Schwann cell viability assay (CellTiter-Glo assay) (AID 624031);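 also: cellular ATP luminescence as a viability measure; plate controls were DMSO-treated cells for no effect and cell-free wells for full effect; nearly all actives have a fitted effect of over 70% in size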
Method in brief: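 Native S16 rat Schwann cells in DMEM/10% FBS without phenol red were incubated overnight, then exposed to compounds for 24 h at 37 °C/5% CO2. Viability was read as ATP luminescence (CellTiter-Glo), normalized to no-cell wells and DMSO (0%).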

[5] = S16 Schwann cell PMP22 intronic element beta-lactamase assay (AID 624044; calls by dose curve; also: potency is read from the fitted curve at half-maximal effect; nearly all actives have a fitted effect of over 15% in size)
Method in brief: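 Rat S16 Schwann cells with beta-Lac driven by a PMP22 intronic element, compound-treated 24 h at 37 °C. LiveBLAzer FRET B/G read: 460 nm normalized to potassium clavulanate vs DMSO; 535 nm FRET as viability; concentration-effect curves classified.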

Furin (Homo sapiens) = Furin (Homo sapiens) (UniProt P09958); assay: Furin counterscreen qHTS for Zika virus inhibitors (AID 1347149);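 also: purified recombinant full-length human furin enzyme at 5 nM; fluorescence gain from furin cutting a BOC-RVRR-AMC peptide substrate over 15 min; top concentration of the series differs between compounds; plate controls were no-inhibitor control for no effect and no-enzyme control for full effect; nearly all actives have a fitted effect of over 70% in size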
Method in brief: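 Fluorogenic cleavage of BOC-RVRR-AMC (2 microM final, Km ~15 µM) was monitored (ex 340, em 450 nm) at 37C after 15 min RT preincubation of 5 nM furin with compounds in HEPES pH 7.0 buffer with CaCl2 and Triton X-100. Percent inhibition was fitted to a 4-parameter Hill curve.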

[6] = system: Zika virus NS2B-NS3 protease (unlinked); assay: Optimization of GU AMC qHTS for Zika virus inhibitors: Unlinked NS2B-NS3 protease assay (AID 1347151);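 also: 0% = no-inhibitor control and -100% = no-enzyme control; nearly all actives have a fitted effect of over 80% in size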
Method in brief: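 Noncovalent NS2B hydrophilic domain–NS3 protease complex (25 nM final) in 10 mM Tris-HCl pH 8.0, 0.01% Tween 20; AMC substrate, room temperature 15 min (~20% conversion); fluorescence change normalized, 4-parameter Hill fit.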

[7] = Vero cells viability qHTS for Zika virus inhibitors (AID 1347167); also: % is scaled to controls: 0 for no effect and ±100 for the full control effect
Method in brief: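 Cells seeded at 2.5 x 10^5 cells/mL in DMEM with 4% FBS and attached overnight at 37 degrees C, then exposed to compound for 24 to 48 hours. Viability read as ATP content by CellTiter Glo luminescence.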

[8] = qHTS profiling for inhibitors of Plasmodium falciparum proliferation (AID 504749); also: nearly all actives have a fitted effect of over 60% in size; also: potency is read from the fitted curve at half-maximal effect;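 as to activity, negative = inhibition: 0% = DMSO vehicle and full inhibition = artemisinin control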; conditions: P. falciparum in erythrocytes, SYBR Green DNA, 72 h, at 28.7 µM (top of the series)
Method in brief: (§1)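 P. falciparum-infected erythrocytes (0.3% parasitemia, 2.5% hematocrit) incubated with compound 72 h at 37 C, 5% CO2. Parasite DNA detected by SYBR Green after lysis, overnight at room temperature; normalised to 0.29 uM artemisinin and DMSO.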

3D7 = assay: as above; conditions: P. falciparum in erythrocytes, SYBR Green DNA, 72 h; series mostly up to 28.7 µM
Method in brief: as §1

AS120 = assay: as above; conditions: P. falciparum in erythrocytes, SYBR Green DNA, 72 h; series mostly up to 28.7 µM
Method in brief: as §1

ATS95 = assay: as above; conditions: P. falciparum in erythrocytes, SYBR Green DNA, 72 h; series mostly up to 28.7 µM
Method in brief: as §1

C2A = assay: as above; conditions: P. falciparum in erythrocytes, SYBR Green DNA, 72 h; series mostly up to 28.7 µM
Method in brief: as §1

CP185 = assay: as above; conditions: P. falciparum in erythrocytes, SYBR Green DNA, 72 h; series mostly up to 28.7 µM
Method in brief: as §1

CP191 = assay: as above; conditions: P. falciparum in erythrocytes, SYBR Green DNA, 72 h; series mostly up to 28.7 µM
Method in brief: as §1

CP192 = assay: as above; conditions: P. falciparum in erythrocytes, SYBR Green DNA, 72 h; series mostly up to 28.7 µM
Method in brief: as §1

CP201 = assay: as above; conditions: P. falciparum in erythrocytes, SYBR Green DNA, 72 h; series mostly up to 28.7 µM
Method in brief: as §1

CP211 = assay: as above; conditions: P. falciparum in erythrocytes, SYBR Green DNA, 72 h; series mostly up to 28.7 µM
Method in brief: as §1

CP215 = assay: as above; conditions: P. falciparum in erythrocytes, SYBR Green DNA, 72 h; series mostly up to 28.7 µM
Method in brief: as §1

CP237 = assay: as above; conditions: P. falciparum in erythrocytes, SYBR Green DNA, 72 h; series mostly up to 28.7 µM
Method in brief: as §1

CP238 = assay: as above; conditions: P. falciparum in erythrocytes, SYBR Green DNA, 72 h; series mostly up to 28.7 µM
Method in brief: as §1

CP247 = assay: as above; conditions: P. falciparum in erythrocytes, SYBR Green DNA, 72 h; series mostly up to 28.7 µM
Method in brief: as §1

CP250 = assay: as above; conditions: P. falciparum in erythrocytes, SYBR Green DNA, 72 h; series mostly up to 28.7 µM
Method in brief: as §1

CP252 = assay: as above; conditions: P. falciparum in erythrocytes, SYBR Green DNA, 72 h; series mostly up to 28.7 µM
Method in brief: as §1

CP256 = assay: as above; conditions: P. falciparum in erythrocytes, SYBR Green DNA, 72 h; series mostly up to 28.7 µM
Method in brief: as §1

CP262 = assay: as above; conditions: P. falciparum in erythrocytes, SYBR Green DNA, 72 h; series mostly up to 28.7 µM
Method in brief: as §1

CP266 = assay: as above; conditions: P. falciparum in erythrocytes, SYBR Green DNA, 72 h; series mostly up to 28.7 µM
Method in brief: as §1

CP269 = assay: as above; conditions: P. falciparum in erythrocytes, SYBR Green DNA, 72 h; series mostly up to 28.7 µM
Method in brief: as §1

CP291 = assay: as above; conditions: P. falciparum in erythrocytes, SYBR Green DNA, 72 h; series mostly up to 28.7 µM
Method in brief: as §1

CP305 = assay: as above; conditions: P. falciparum in erythrocytes, SYBR Green DNA, 72 h; series mostly up to 28.7 µM
Method in brief: as §1

CP315 = assay: as above; conditions: P. falciparum in erythrocytes, SYBR Green DNA, 72 h; series mostly up to 28.7 µM
Method in brief: as §1

CP325 = assay: as above; conditions: P. falciparum in erythrocytes, SYBR Green DNA, 72 h; series mostly up to 28.7 µM
Method in brief: as §1

CP329 = assay: as above; conditions: P. falciparum in erythrocytes, SYBR Green DNA, 72 h; series mostly up to 28.7 µM
Method in brief: as §1

DFO2036 = assay: as above; conditions: P. falciparum in erythrocytes, SYBR Green DNA, 72 h; series mostly up to 28.7 µM
Method in brief: as §1

DIV30 = assay: as above; conditions: P. falciparum in erythrocytes, SYBR Green DNA, 72 h; series mostly up to 28.7 µM
Method in brief: as §1

Dd2 = assay: as above; conditions: P. falciparum in erythrocytes, SYBR Green DNA, 72 h; series mostly up to 28.7 µM
Method in brief: as §1

ECU = assay: as above; conditions: P. falciparum in erythrocytes, SYBR Green DNA, 72 h; series mostly up to 28.7 µM
Method in brief: as §1

FAB9 = assay: as above; conditions: P. falciparum in erythrocytes, SYBR Green DNA, 72 h; series mostly up to 28.7 µM
Method in brief: as §1

HB3 = assay: as above; conditions: P. falciparum in erythrocytes, SYBR Green DNA, 72 h; series mostly up to 28.7 µM
Method in brief: as §1

JCK = assay: as above; conditions: P. falciparum in erythrocytes, SYBR Green DNA, 72 h; series mostly up to 28.7 µM
Method in brief: as §1

PC15 = assay: as above; conditions: P. falciparum in erythrocytes, SYBR Green DNA, 72 h; series mostly up to 28.7 µM
Method in brief: as §1

PC26 = assay: as above; conditions: P. falciparum in erythrocytes, SYBR Green DNA, 72 h; series mostly up to 28.7 µM
Method in brief: as §1

PC49 = assay: as above; conditions: P. falciparum in erythrocytes, SYBR Green DNA, 72 h; series mostly up to 28.7 µM
Method in brief: as §1

SC27B = assay: as above; conditions: P. falciparum in erythrocytes, SYBR Green DNA, 72 h; series mostly up to 28.7 µM
Method in brief: as §1

TAB113 = assay: as above; conditions: P. falciparum in erythrocytes, SYBR Green DNA, 72 h; series mostly up to 28.7 µM
Method in brief: as §1

TAB165 = assay: as above; conditions: P. falciparum in erythrocytes, SYBR Green DNA, 72 h; series mostly up to 28.7 µM
Method in brief: as §1

W2 = assay: as above; conditions: P. falciparum in erythrocytes, SYBR Green DNA, 72 h; series mostly up to 28.7 µM
Method in brief: as §1

Chain of Luciferin 4-monooxygenase (Photinus pyralis) (P08659 whole entry, looked up): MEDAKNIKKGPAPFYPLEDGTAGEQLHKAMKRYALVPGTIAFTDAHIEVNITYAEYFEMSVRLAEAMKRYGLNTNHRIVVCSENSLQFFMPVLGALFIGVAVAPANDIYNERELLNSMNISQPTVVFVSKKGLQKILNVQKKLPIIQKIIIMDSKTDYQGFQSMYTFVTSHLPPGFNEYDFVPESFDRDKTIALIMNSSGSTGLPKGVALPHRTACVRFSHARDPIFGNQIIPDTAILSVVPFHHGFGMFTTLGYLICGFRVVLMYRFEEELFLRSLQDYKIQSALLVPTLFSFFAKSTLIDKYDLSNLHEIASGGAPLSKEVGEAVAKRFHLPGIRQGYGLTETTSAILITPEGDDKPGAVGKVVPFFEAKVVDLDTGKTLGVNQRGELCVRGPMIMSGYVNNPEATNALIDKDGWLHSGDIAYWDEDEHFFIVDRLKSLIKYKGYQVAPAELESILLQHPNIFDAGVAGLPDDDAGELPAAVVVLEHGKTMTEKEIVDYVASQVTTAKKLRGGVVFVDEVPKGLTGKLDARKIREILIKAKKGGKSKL
Chain of Furin (Homo sapiens) (P09958 whole entry, looked up): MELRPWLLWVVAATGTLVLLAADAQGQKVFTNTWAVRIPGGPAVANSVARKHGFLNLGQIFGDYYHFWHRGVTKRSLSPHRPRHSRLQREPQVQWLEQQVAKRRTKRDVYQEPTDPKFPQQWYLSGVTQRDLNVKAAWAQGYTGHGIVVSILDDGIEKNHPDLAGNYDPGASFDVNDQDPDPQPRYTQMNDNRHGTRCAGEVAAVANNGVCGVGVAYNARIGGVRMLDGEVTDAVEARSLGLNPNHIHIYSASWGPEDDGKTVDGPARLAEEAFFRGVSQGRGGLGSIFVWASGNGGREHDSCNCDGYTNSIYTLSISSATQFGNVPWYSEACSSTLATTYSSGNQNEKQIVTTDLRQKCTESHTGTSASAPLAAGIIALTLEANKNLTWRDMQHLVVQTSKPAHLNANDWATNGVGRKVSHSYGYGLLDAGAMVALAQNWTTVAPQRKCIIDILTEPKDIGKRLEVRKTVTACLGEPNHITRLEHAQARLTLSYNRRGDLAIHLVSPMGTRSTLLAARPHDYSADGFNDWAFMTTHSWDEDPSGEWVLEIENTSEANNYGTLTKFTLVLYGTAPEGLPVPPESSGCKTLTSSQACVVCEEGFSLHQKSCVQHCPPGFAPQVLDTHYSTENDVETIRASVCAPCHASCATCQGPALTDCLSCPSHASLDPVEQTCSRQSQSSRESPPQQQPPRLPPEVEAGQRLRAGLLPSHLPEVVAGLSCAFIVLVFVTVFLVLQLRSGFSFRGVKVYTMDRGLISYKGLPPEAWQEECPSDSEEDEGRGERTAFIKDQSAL
Chain of Ubiquitin carboxyl-terminal hydrolase 1 (Homo sapiens) (O94782 whole entry, looked up): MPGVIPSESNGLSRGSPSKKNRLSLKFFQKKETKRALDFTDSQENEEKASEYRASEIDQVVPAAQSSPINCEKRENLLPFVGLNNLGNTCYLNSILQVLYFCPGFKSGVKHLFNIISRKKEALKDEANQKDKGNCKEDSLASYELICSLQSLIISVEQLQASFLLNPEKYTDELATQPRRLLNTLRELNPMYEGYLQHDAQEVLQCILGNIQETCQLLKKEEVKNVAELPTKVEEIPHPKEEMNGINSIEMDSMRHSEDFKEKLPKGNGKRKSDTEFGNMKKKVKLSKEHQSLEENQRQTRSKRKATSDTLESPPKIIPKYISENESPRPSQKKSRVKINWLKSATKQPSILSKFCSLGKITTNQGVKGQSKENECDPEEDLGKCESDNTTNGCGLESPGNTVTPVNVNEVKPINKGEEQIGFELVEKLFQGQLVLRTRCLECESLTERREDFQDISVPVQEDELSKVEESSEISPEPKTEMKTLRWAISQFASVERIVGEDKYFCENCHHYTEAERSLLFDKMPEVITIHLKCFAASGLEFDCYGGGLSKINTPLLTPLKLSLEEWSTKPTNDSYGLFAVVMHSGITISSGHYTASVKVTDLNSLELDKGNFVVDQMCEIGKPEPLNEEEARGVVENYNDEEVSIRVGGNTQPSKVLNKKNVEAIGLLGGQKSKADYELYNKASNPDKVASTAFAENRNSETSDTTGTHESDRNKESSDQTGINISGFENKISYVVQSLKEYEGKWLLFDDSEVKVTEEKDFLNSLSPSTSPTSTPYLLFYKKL
Chain of ATP-dependent 6-phosphofructokinase (Trypanosoma brucei brucei) (O15648 whole entry, looked up): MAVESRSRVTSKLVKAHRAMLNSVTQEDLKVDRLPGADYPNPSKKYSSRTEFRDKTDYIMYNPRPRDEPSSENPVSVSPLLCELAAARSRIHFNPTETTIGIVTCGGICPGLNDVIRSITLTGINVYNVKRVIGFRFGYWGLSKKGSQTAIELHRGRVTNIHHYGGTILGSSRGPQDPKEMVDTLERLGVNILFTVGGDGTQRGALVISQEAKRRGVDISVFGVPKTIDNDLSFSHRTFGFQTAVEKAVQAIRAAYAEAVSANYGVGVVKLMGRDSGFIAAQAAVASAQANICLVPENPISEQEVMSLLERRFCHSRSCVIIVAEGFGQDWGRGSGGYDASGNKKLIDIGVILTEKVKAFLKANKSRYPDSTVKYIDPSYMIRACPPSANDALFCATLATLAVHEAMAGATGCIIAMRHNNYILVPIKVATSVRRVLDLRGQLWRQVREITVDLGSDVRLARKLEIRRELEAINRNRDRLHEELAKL

O=C1c2cccc3c2[C@@H](CCC3)CN1[C@@H]1CN2CCC1CC2
inactive: outcome [1] | Potency [2] | Potency [3] | outcome [4] | Potency (Furin (Homo sapiens)) | Potency [6] | Potency [7] | activity, negative = inhibition ([8]; parasite line A) -7.65% | activity, negative = inhibition ([8]; parasite line B) 6.33% | Potency (3D7) | Potency (AS120) | Potency (ATS95) | Potency (C2A) | Potency (CP185) | Potency (CP191) | Potency (CP192) | Potency (CP201) | Potency (CP211) | Potency (CP215) | Potency (CP238) | Potency (CP247) | Potency (CP250) | Potency (CP252) | Potency (CP256) | Potency (CP262) | Potency (CP266) | Potency (CP269) | Potency (CP291) | Potency (CP305) | Potency (CP315) | Potency (CP325) | Potency (CP329) | Potency (DFO2036) | Potency (DIV30) | Potency (ECU) | Potency (FAB9) | Potency (HB3) | Potency (JCK) | Potency (PC15) | Potency (PC26) | Potency (PC49) | Potency (SC27B) | Potency (TAB113) | Potency (TAB165)
active: Potency [5] 11.2 µM | Potency (CP237) 10 µM | Potency (Dd2) 12.6 µM | Potency (W2) 6.75 µM
